Our source for the inhibition values is ChEMBL document CHEMBL3433997, “St. Jude Leishmania screening dataset” (2016).

Format in all cases: functional
The target of assay [1] is Solute carrier family 2, facilitated glucose transporter member 1 (Homo sapiens) (UniProt P11166). Description: ST_JUDE_LEISH: Cytotoxicity at 2uM final concentration against transgenic Leishmania Mexicana promastigotes LmGLUT1 that are glucose transport deficient and complemented with the human glucose transporter GLUT1. Activity is measured by DNA content using SYBR green in vitro.
Chain of Solute carrier family 2, facilitated glucose transporter member 1 (Homo sapiens) (P11166 whole entry): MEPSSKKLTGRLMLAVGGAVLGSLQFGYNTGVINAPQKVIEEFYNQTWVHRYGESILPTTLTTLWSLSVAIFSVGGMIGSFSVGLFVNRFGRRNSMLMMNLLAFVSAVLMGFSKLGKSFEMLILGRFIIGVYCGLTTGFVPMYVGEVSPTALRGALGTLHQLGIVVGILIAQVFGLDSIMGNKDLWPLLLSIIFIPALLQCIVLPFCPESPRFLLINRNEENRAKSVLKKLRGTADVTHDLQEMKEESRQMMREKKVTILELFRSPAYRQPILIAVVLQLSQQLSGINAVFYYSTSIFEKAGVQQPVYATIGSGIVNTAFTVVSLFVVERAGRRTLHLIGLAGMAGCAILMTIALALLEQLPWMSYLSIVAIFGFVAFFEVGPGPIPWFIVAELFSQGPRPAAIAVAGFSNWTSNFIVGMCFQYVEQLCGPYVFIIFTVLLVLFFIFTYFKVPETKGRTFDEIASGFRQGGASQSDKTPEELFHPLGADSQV

Assay [2] has as its target Hexose transporter 1 (Plasmodium falciparum) (UniProt O97467). Description: ST_JUDE_LEISH: Cytotoxicity at 2uM final concentration against transgenic Leishmania Mexicana promastigotes LmPfHT that are glucose transport deficient and complemented with the Plasmodium falciparum hexose transporter. Activity is measured by DNA content using SYBR green in vitro.
For assay [3], the target named is Glucose transporter (Leishmania mexicana) (UniProt O61059). Description: ST_JUDE_LEISH: Cytotoxicity at 2uM final concentration against transgenic Leishmania Mexicana promastigotes LmGT2 that are glucose transport deficient and complemented with the L. Mexicana glucose transporter 2. Activity is measured by DNA content using SYBR green in vitro.

Broadly, the inhibition is the change of the read-out against control, counted positive when it falls.

As for `COc1ccc(CNC(=O)NC2CCN(c3ccnc(Nc4cc(OC)c(OC)c(OC)c4)n3)C2)cc1` (stereo not drawn), the inhibition in assay [1] was 1.55%; in assay [2], 5.45%; in assay [3], -1.15%.

Take `OC(CNc1ccnc(Nc2cccc(Cl)c2)n1)c1ccccc1C(F)(F)F` (stereo not drawn): the inhibition in assay [1] is 4.32%; in assay [2], 4.32%; in assay [3], -0.94%.

On to `O=C(N[C@H]1CCN(CCc2ccc(O[C@H]3CCNC3)cc2)C1)c1ccc(Cl)c(Cl)c1`, for which the figures for the inhibition in assay [1], in assay [2] and in assay [3] were 14.2%, 10.1% and 14.5%, respectively.

As for `CC(CCCCC(=O)Nc1ccc(CC(C)NCCc2cccc(Cl)c2)cc1)NCCc1cccc(Cl)c1` (stereo not drawn), the figures for the inhibition in assay [1], in assay [2] and in assay [3] were 0.84%, 2.45% and -1.1%, respectively.

`O=C(COc1ccc(F)cc1)NC1CCN(c2ccnc3cc(Cl)ccc23)C1` (stereo not drawn): the inhibition was found to be 7.22% in assay [1], 6.11% in assay [2] and 6.88% in assay [3].

As for `COc1cc(Cl)c(C)cc1N(Cc1ccccc1-c1ccccc1)S(=O)(=O)c1ccc(C(F)(F)F)cc1`, the figures for the inhibition in assay [1], in assay [2] and in assay [3] were 1.01%, 0.29% and 0.43%, respectively.

On to `CCN(CC)c1cc(C)c2cc(NC(=O)c3cc(=O)c4ccccc4o3)ccc2n1`, for which the inhibition in assay [1] is 6.32%; in assay [2], 6.88%; in assay [3], 1.71%.

`Cc1cc(N[C@@H](Cc2ccccc2)C(=O)NCCOc2ccccc2)nc(Nc2ccccc2)n1`: the results for the inhibition in assay [1], in assay [2] and in assay [3] were 6.08%, 6.54% and 2.62%, respectively.

`Cc1cccc(OCC2CCN(c3ncc(C(=O)NC4CC4)cc3Cl)CC2)c1`: the inhibition came to 0.26% in assay [1], 5.86% in assay [2] and 2.26% in assay [3].

Regarding `O=C(Nc1cccc(CN2CCCN(Cc3ccc(O)cc3)CC2)c1)c1cccc(Cl)c1`, the inhibition in assay [1] is 12.2%; in assay [2], 13.4%; in assay [3], 11.7%.

Consider `NC(=O)c1ccc(-c2ccc3ccnc(N)c3c2)cc1`, for which the inhibition in assay [1] worked out at 7.25%; in assay [2], 6.12%; in assay [3], 4.88%.

For `Cc1[nH]c(C)c(Cc2ccc(Oc3ccc(OC(F)(F)F)cc3)cc2)c(=O)c1Br`, the results for the inhibition in assay [1], in assay [2] and in assay [3] were -0.67%, -0.95% and -3.03%, respectively.

Take `Cc1ccc(Nc2c3ccccc3nc3ccc(C)cc23)cc1`: the inhibition came to 4.86% in assay [1], 7.1% in assay [2] and 2.9% in assay [3].

`Cc1cccc2nc(-c3cccc(-c4ccc(NC(=O)c5cnccc5C(F)(F)F)cc4)c3)[nH]c12`: the inhibition in assay [1] was 1.18%; in assay [2], -0.42%; in assay [3], 3.44%.

For `CN(C)c1ccc(C(c2ccc(N(C)C)cc2)c2cc([N+](=O)[O-])ccc2Cl)cc1`, the figures for the inhibition in assay [1], in assay [2] and in assay [3] were 0.57%, 0.82% and -3.09%, respectively.

Turning to `O=C(/C=C/c1ccc(Cl)c(Cl)c1)NCCCCCN1CCC(NC(=O)Nc2cc(Cl)nc(Cl)c2)CC1`, the inhibition is 1.28% in assay [1], -0.18% in assay [2] and 0.44% in assay [3].

Turning to `CCOc1ccc(C(=O)N2CCOC(CCN3CCC(c4ccccc4)CC3)(c3ccc(Cl)c(Cl)c3)C2)cc1` (stereo not drawn), the inhibition was found to be 3.91% in assay [1], 3.91% in assay [2] and 4.6% in assay [3].

With `Cc1noc(C)c1-c1cccc(CNCc2cccc(-c3ccc(-c4nc5ccccc5[nH]4)s3)c2)c1`, the inhibition in assay [1] was found to be 8.57%; in assay [2] it was 3.74%; in assay [3] it was 7.45%.

Consider `Cc1[nH]cc(Br)c(=O)c1-c1ccc(Oc2ccc(OC(F)(F)F)cc2)cc1`, for which the inhibition was 3.93% in assay [1], 4.74% in assay [2] and 4.41% in assay [3].

Regarding `OC(CNCc1ccccc1Oc1ccccc1)c1cc(Br)cs1` (stereo not drawn), the inhibition in assay [1] came to 4.37%; in assay [2] it was 3.03%; in assay [3], 3.26%.

On to `C[C@@H](N/C(=N\c1ccccc1Cl)Nc1ccc(C#N)cc1O)c1ccc(Br)cc1`, for which the inhibition was 6.22% in assay [1], 5.06% in assay [2] and 3.66% in assay [3].

Regarding `CC(C)COc1ccc(Cl)cc1Cc1nc(-c2nc3ccc(CN(C)C)cc3[nH]2)co1`, the inhibition in assay [1] was determined as 4.88%; in assay [2], 4.73%; in assay [3], 4.57%.

With `Oc1ccc2c(c1CNC1CCCCC1)CCCC2`, the inhibition turned out to be 5.27% in assay [1], 3.89% in assay [2] and 4.96% in assay [3].

For `O=C(Nc1ccc(C(F)(F)F)cc1)Nc1cccc([N+](=O)[O-])c1`, the inhibition in assay [1] was 2.81%; in assay [2], 2.48%; in assay [3], 3.51%.

`Cn1cccc1C(=O)C(=O)Nc1cccc(-c2ccc(-c3nc4cc(C(F)(F)F)ccc4[nH]3)cc2)c1`: the figures for the inhibition in assay [1], in assay [2] and in assay [3] were 4%, 2.42% and -0.4%, respectively.

Consider `CCCc1c(C(=O)OCC)c2cc(O)ccc2n1-c1ccc(OC)cc1`, for which the inhibition was 5.29% in assay [1], 6.77% in assay [2] and 4.32% in assay [3].

As for `CCc1ccc(CN2CCC(NC(=O)c3cc(-c4ccc(N(C)C)cc4)cs3)C2)cc1` (stereo not drawn), the inhibition in assay [1] was determined as 1.27%; in assay [2], 4.08%; in assay [3] it was 6.01%.

Turning to `CC(C)(C)c1ccccc1OCCCON1C(=N)N=C(N)NC1(C)C`, the inhibition in assay [1] was 38%; in assay [2], 59.3%; in assay [3], 37.1%.

On to `Cc1cccc2[nH]c(-c3cc(-c4cn[nH]c4)cnc3N)nc12`, for which the inhibition in assay [1] turned out to be 2.56%; in assay [2], 2.36%; in assay [3], 2.33%.

On to `CCCNCc1ccc(-c2ccc(CN(C(=O)c3nn(-c4ccccc4)nc3C)C3CCOCC3)cc2)nc1`, for which the inhibition in assay [1] is -0.49%; in assay [2] it was -0.28%; in assay [3], -1.66%.

Regarding `CCC(C)NCC(O)(c1ccc(Cl)cc1)c1ccc(Cl)cc1` (stereo not drawn), the results for the inhibition in assay [1], in assay [2] and in assay [3] were -2.33%, -0.32% and -0.2%, respectively.

On to `CC(C)CN(c1nc(C(=O)NNC(=O)[C@H](CC2CC2)NC(=O)c2cc3cc(OCCN4CCCCC4)ccc3o2)cs1)C1CC1`, for which the values for the inhibition in assay [1], in assay [2] and in assay [3] were -3.13%, 0.58% and 0.46%, respectively.

Consider `CC(C)CCCC(C)(C)NC[C@@H](O)[C@H](Cc1ccccc1)NC(=O)c1cccc(CCC2CC2)c1`, for which the inhibition was 3.16% in assay [1], 4.54% in assay [2] and 4.06% in assay [3].

Turning to `CCN(Cc1ccccc1)C1CCN(Cc2cc(Br)ccc2O)CC1`, the inhibition in assay [1] came to 2.39%; in assay [2], 2.05%; in assay [3] it was 2.71%.

For the compound `O=C(Nc1cccc(CN2CCCN(Cc3cccnc3)CC2)c1)c1cc2ccccc2s1`, the inhibition is 4.38% in assay [1], 4.77% in assay [2] and -1.53% in assay [3].

Turning to `Cc1cccc2nc(-c3cccc(-c4ccc(NC(=O)Cc5ccon5)cc4)c3)[nH]c12`, the results for the inhibition in assay [1], in assay [2] and in assay [3] were 14.2%, 12.3% and 10.8%, respectively.
